TIM10 inh = growth inhibitors of isogenic TIM10 control yeast, primary screen, counter-screen for tim10-1 yeast inhibitor project, luminescence, uHTS. 330,000 compounds, 1.4% hits. inhibition, % at 10 µM. S. cerevisiae TIM10 strain growth, BacTiter-Glo luminescence, 24 h;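 active means inhibition of 40% or more at the single tested concentration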;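 further: wild-type TIM10 isogenic control strain grown at permissive 25 °C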
Rce1 inhib = yeast Rce1p protease inhibitors, primary screen, biochemical, fluorescence, cell-free homogeneous; CAAX prenyl protease 2 (Saccharomyces cerevisiae (strain ATCC 204508 / S288c)), Q03530; yeast membranes, quenched prenylated peptide cleavage fluorescence; calls only; 290,000 compounds, 0.27% hits; AID 2563, 2010;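 active means fall in fluorescence gain of 50% or more versus controls, with final raw signal at or below 3038400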;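 further: plate controls were neutral control wells for no effect and wells lacking membranes for full effect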
Target sequence (Q03530 whole entry, looked up): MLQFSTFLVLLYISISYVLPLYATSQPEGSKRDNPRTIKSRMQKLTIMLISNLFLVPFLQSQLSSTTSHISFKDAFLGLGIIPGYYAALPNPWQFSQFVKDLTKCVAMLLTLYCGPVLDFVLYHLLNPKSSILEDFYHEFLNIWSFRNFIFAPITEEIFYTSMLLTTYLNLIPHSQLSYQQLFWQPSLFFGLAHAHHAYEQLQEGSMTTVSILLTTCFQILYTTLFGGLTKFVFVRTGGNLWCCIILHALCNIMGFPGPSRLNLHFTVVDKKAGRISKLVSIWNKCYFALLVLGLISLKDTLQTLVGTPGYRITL
PfHsp90 yeast 2 = growth inhibition of PfHsp90-expressing yeast, primary screen, antimalarial PfHsp90 inhibitor project, S. cerevisiae, BacTiter-Glo luminescence, single point, set 2 | BacTiter-Glo ATP, 48 h; yeast lacking PDR1 and PDR3 efflux regulators | inhibition, % at 9.4 µM | 310,000 compounds, 0.32% hits | AID 504621, 2011;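 active means every replicate shows inhibition above about 80%, whatever the replicate mean, limit read from the data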;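 further: 0% = DMSO neutral controls and 100% = 20 µM radicicol positive controls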
tim23-1 inh = growth inhibitors of tim23-1 mutant yeast, primary screen, luminescence, uHTS; S. cerevisiae tim23-1 growth, BacTiter-Glo luminescence, 24 h; inhibition, % at 20 µM; 330,000 compounds, 1.3% hits;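 active means growth inhibition of the mutant yeast at or above 50%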;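 further: temperature-sensitive mutant grown at 25 °C; plate controls were DMSO-treated mutant yeast for no effect and medium wells lacking yeast for full effect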
tim10-1 inh = growth inhibitors of tim10-1 mutant yeast, primary screen, luminescence, uHTS; S. cerevisiae tim10-1 ts strain growth, BacTiter-Glo, 24 h; inhibition, % at 20 µM; 330,000 compounds, 2.2% hits;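 active means inhibition of at least 40%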;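 further: mutant grown at 25 °C; 0% = DMSO wells with yeast and 100% = wells holding no yeast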
tim10-1 confirm = growth inhibitors of tim10-1 mutant yeast, confirmation, single concentration, luminescence, S. cerevisiae | shares compounds with tim10-1 inh | inhibition, % at 20 µM | S. cerevisiae tim10-1 ts strain growth, BacTiter-Glo, 24 h | 7,400 compounds, 56% hits;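 active means inhibition of yeast growth at or above a set limit in either of two repeat tests at 20 µM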;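 further: tim10-1 mutant grown at permissive 25 °C to find synthetic lethal compounds; 0% = DMSO yeast wells and 100% = medium wells without yeast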
TIM10 conf = growth inhibitors of wild-type TIM10 yeast, confirmation, counter-screen for tim10-1 synthetic lethality project, single concentration, luminescence, S. cerevisiae. shares compounds with TIM10 inh. S. cerevisiae tim10 strain growth, BacTiter-Glo luminescence, 24 h. inhibition, % at 10 µM. 4,600 compounds, 63% hits. AID 463215, 2010;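 active means inhibition of yeast growth at or above a set limit in either of two replicates at 10 µM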;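 further: this counterscreen used the strain with wild-type TIM10; 0% = yeast with DMSO and 100% = medium wells lacking yeast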
tim23-1 conf = tim23-1 mutant yeast growth inhibitors, confirmation, luminescence, single concentration; S. cerevisiae tim23-1 growth, BacTiter-Glo luminescence, 24 h; inhibition, % at 20 µM; shares compounds with tim23-1 inh; 4,400 compounds, 83% hits;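 active means inhibition above about 39% in either of two replicate wells at 20 µM, limit read from the data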;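 further: temperature-sensitive tim23-1 mutant grown at 25 °C; 0% = DMSO wells with yeast and 100% = medium wells without yeast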
The depositor's hits bear a star; i = inactive; . = no result given. Sampled rows, rich in hits. Any-hit rate of the full collection: about 3.7%.

SMILES	TIM10 inh	Rce1 inhib	PfHsp90 yeast 2	tim23-1 inh	tim10-1 inh	tim10-1 confirm	TIM10 conf	tim23-1 conf
Cc1[nH]n(-c2ccccc2)c(=O)c1C(C[N+](=O)[O-])c1ccccc1Cl (configuration not stated)	44.4*	i	-52.2	74.2*	60.9*	58.8*	56.1*	74.6*
COc1ccc(C(=O)N/N=C\c2coc3ccc(Cl)cc3c2=O)cc1	33.0	i	-1.6	83.7*	44.2*	-4.2	.	74.6*
COc1ccccc1C/C(N)=N/OC(=O)c1cccs1	58.8*	i	-8.9	77.1*	64.2*	52.8*	60.6*	64.2*
O=C(NC1CC1)c1ccc2c(c1)C1C3CCC(C3)C1C(c1ccccc1)N2 (configuration not stated)	41.3*	i	-4.7	61.9*	49.6*	42.1*	0.3	54.4*
O=C(CCNS(=O)(=O)c1ccccc1)N1CCC(Cc2ccccc2)CC1	-54.4	i	12.1	26.8	4.8	.	.	.
CC(C)(C)c1cc(S(=O)(=O)CCc2ccccn2)cc(C(C)(C)C)c1F	53.3*	i	-7.6	60.1*	47.8*	45.0*	52.0*	58.1*
Cc1ccc(C2CC(c3cccs3)=NN2C(=O)CSC2=NN3CCCC(=O)N=C3S2)cc1 (configuration not stated)	44.5*	i	2.4	56.8*	50.5*	43.8*	39.9*	60.0*
Cc1ccc(Nc2ccc([N+](=O)[O-])nc2[N+](=O)[O-])cc1	42.3*	i	0.7	52.8*	42.1*	26.6	25.1	43.4*
COc1ccc(C(C)NC(=S)NC2CCCC2)cc1OC (configuration not stated)	7.4	i	-15.1	3.5	9.3	.	.	.
CCOC(=O)c1c(C)oc2c1c(C=NCCO)c(O)c1ccccc12	.	i	-16.0	.	.	.	.	.
COc1ccc(/C=C/C(=O)ONC2=NCCCCC2)cc1OC	49.0*	i	-1.2	58.4*	67.6*	68.6*	37.0*	31.2
Cc1cc(C)n(-c2cc(C(C)(C)C)nc3c(-c4ccccc4)cnn23)n1	26.7	i	-58.2	50.9*	47.4*	41.0*	.	48.0*
C[C@@H](C(=O)OCC(=O)c1ccc(F)c(F)c1)N1C(=O)C2CCCCC2C1=O (some centres not stated)	-1.8	.	-7.6	2.8	6.0	.	.	.
CCn1c(SCC(O)c2ccccc2)nnc1-c1ccccc1 (configuration not stated)	5.9	i	17.7	12.7	26.9	.	.	.
COc1ccc(Cl)cc1S(=O)(=O)NC(C)C(=O)NCCCn1ccnc1 (configuration not stated)	-3.1	i	.	10.4	-3.8	.	.	.
Cc1cccc(C(=O)OCC(=O)N2CCCC2=O)c1[N+](=O)[O-]	2.7	i	.	-0.6	15.4	.	.	.
Cc1ccccc1NS(=O)(=O)c1ccc(C(=O)NCC(c2ccco2)N(C)C)cc1 (configuration not stated)	-10.9	i	3.5	-6.1	-5.3	.	.	.
O=C(O)c1cccc(N2C(=O)c3ccc(C(=O)c4cccc([N+](=O)[O-])c4)cc3C2=O)c1	7.6	i	7.8	-9.7	-4.4	.	.	.
COc1ccc([C@H]2Oc3cc(O)cc(O)c3C(=O)C2[C@@H]2C(=O)c3c(O)cc(O)cc3O[C@@H]2c2ccc(OC)cc2)cc1 (some centres not stated)	14.7	i	.	60.5*	48.6*	46.5*	.	48.9*
CC1C/C(=C/c2ccccn2)C(=O)/C(=C/c2ccccn2)C1 (configuration not stated)	67.2*	i	6.6	64.8*	67.2*	66.2*	70.6*	81.8*
Cc1nnc(NC(=O)C2c3ccccc3Oc3ccccc32)s1	15.6	i	-4.0	2.3	2.3	.	.	.
Cc1ccc(N=C(NOC(=O)c2ccccc2)c2nonc2N)c(C)c1	48.8*	i	14.9	56.6*	46.1*	49.1*	40.0*	40.9*
COc1cccc(C(c2c(C)[nH]n(-c3ccccc3)c2=O)c2c(C)[nH]n(-c3ccccc3)c2=O)c1OC	31.9	i	-16.7	62.5*	51.5*	32.8*	.	54.6*
CC(=O)Oc1cccc(/C=C2\Sc3ccccc3C2=O)c1	33.0	i	6.5	86.2*	43.6*	47.5*	.	85.4*
COc1ccc2c(c1)OC[C@H]1[C@H]2N2C(=O)c3cc(OC)c(OC)cc3NC(=O)[C@@]2(C)[C@H]1c1ccccc1	13.0	.	-26.8	31.2	28.9	.	.	.
SMILES	TIM10 inh	Rce1 inhib	PfHsp90 yeast 2	tim23-1 inh	tim10-1 inh	tim10-1 confirm	TIM10 conf	tim23-1 conf
N#Cc1nc(-c2ccco2)oc1N1CCC(Cc2ccccc2)CC1	14.9	i	8.2	5.5	31.0	.	.	.
CCCN(c1nc(C)cc(OC)n1)S(=O)(=O)c1ccccc1	33.7	i	-33.3	50.7*	43.9*	18.4	.	39.9*
CN1CCN(C(=S)c2cn(Cc3ccc(F)cc3)c3ccccc23)CC1	-2.3	i	13.7	18.3	3.4	.	.	.
O=C(COc1ccc(Cl)cc1)Nc1cc2c3c(c1)CC(=O)N3CCC2	-12.2	i	.	20.5	3.4	.	.	.
C=C(C)COc1ccc2c(C)c(CC(=O)OC)c(=O)oc2c1C	86.5*	.	28.9	61.5*	80.4*	75.7*	87.5*	64.8*
Cc1ccc2c(c1)N=C(c1ccccc1)CC(C(Cl)Cl)=N2	59.8*	i	8.1	74.2*	60.0*	48.0*	55.8*	67.3*
CC1CC(C)CN(C(=O)c2ccc(-c3ccc([N+](=O)[O-])cc3)o2)C1 (configuration not stated)	56.2*	i	9.1	63.0*	68.8*	19.2	58.4*	45.6*
O=C(CSc1ccccc1)OCC(=O)N1CCN(C(=O)c2ccco2)CC1	14.9	.	.	8.8	6.3	.	.	.
COc1cccc(/C=N/NC(=O)Cn2ccnc2C)c1	2.5	i	-22.5	-12.3	0.2	.	.	.
O=C(COC(=O)CCSc1ccc(Cl)cc1)NCc1ccco1	17.0	i	-4.8	14.5	23.8	.	.	.
O=C(Cc1ccc(NC(=O)C2CCN(C(=O)C3CCC3)CC2)cc1)Nc1cccc(C(=O)N2CCCC2)c1	.	.	-7.1	.	.	.	.	.
O=Cc1ccc(O)c2ncccc12	54.4*	i	123.8*	70.5*	43.7*	8.1	75.1*	72.0*
CC1CCN(C(=O)C(C)OC(=O)CSc2ccc([N+](=O)[O-])cc2)CC1 (configuration not stated)	5.3	.	-17.5	27.2	23.8	.	.	.
COc1ccc(-c2csc(Nc3ccccc3)n2)cc1	61.1*	i	.	54.2*	46.2*	36.8*	43.3*	47.6*
